Among the data in a collection of fitness landscapes (doi:10.1126/science.1257360) are enrichment ratio values, retold here.

In all, about 140,000 sequences were measured (“enrichment ratio after two sorts for PhoP signalling”: median about 0, highest 2% from about 11 on). This is one part of a sample in which the highest values are shown more often than they occur. Where only a bound is given, the exact number is not on record here.

B1: PhoQ; a variant is named by its letters at X, in order, P23837 (parent)
chain: MKKLLRLFFPLSLRVRFLLATAAVVLVLSLAYGMVALIGYSVSFDKTTFRLLRGESNLFYTLAKWENNKLHVELPENIDKQSPTMTLIYDENGQLLWAQRDVPWLMKMIQPDWLKSNGFHEIEADVNDTSLLLSGDHSIQQQLQEVREDDDDAEMTHSVAVNVYPATSRMPKLTIVVVDTIPVELKSSYMVWSWFIYVLSANLLLVIPLLWVAAWWSLRPIEALAKEVRELEEHNRELLNPATTRELTSLVRNLNRLLKSERERYDKYRTTLTDLTHSLKTPLXXLQXXLRSLRSEKMSVSDAEPVMLEQISRISQQIGYYLHRASMRGGTLLSRELHPVAPLLDNLTSALNKVYQRKGVNISLDISPEISFVGEQNDFVEVMGNVLDNACKYCLEFVEISARQTDEHLYIVVEDDGPGIPLSKREVIFDRGQRVDTLRPGQGVGLAVAREITEQYEGKIVAGESMLGGARMEVIFGRQHSAPKDE

Variants of B1 are the subject of this test. The experiment in a line: enrichment ratio after two sorts for PhoP signalling (ratio (wild type AVST 3.29)); higher = more functional. The note with it: with PhoP (E. coli).
For IDFI, the enrichment ratio was no more than 0.25. Consider NPDM, for which the enrichment ratio is no more than 0.25. Under PIRV stands no more than 0.25; under EGSN, no more than 0.25. Take PKCK: the enrichment ratio was no more than 0.25.

Turning to RLKF, the enrichment ratio is no more than 0.25. AIND: the enrichment ratio is no more than 0.25.

In the case of GVLN, the enrichment ratio is 10.1. Under KKSM stands no more than 0.25. Consider ALSM, for which the enrichment ratio worked out at 17. AMSM: the enrichment ratio worked out at 15.1. Under AVSM stands 11.3; under WISM, no more than 0.25. Under AISM stands 15.9; under KMSM, no more than 0.25; under ARSM, 4.49. Next, AQSM: 10.4; NMSM: no more than 0.25. AVSF: the enrichment ratio was 9.87. Under DRSF stands no more than 0.25; under HYGV, no more than 0.25; under IFME, no more than 0.25. As to FRHK, the enrichment ratio is no more than 0.25.

For the variant PAGH, the enrichment ratio was no more than 0.25. Under QFCS stands no more than 0.25; under SPYV, no more than 0.25; under WPGT, no more than 0.25. For YLNI, the enrichment ratio is no more than 0.25. Next, NISM: 0.899; ANSF: 5.47; ALHF: no more than 0.25.

With RISM, the enrichment ratio is no more than 0.25. Next, TISM: 27.4; ANSM: 16.6; PLSF: no more than 0.25.

Take ALSF: the enrichment ratio came out at 12.1. Next, EYYP: no more than 0.25; PMHD: no more than 0.25. For APSK, the enrichment ratio was no more than 0.25. Under YWYS stands no more than 0.25; under KTMK, no more than 0.25; under RNCC, no more than 0.25. Turning to QASQ, the enrichment ratio was 23.3. Under QPSQ stands no more than 0.25. On to FSSQ, for which the enrichment ratio is no more than 0.25.

As to TSSQ, the enrichment ratio amounted to 11.8.

As for KASQ, the enrichment ratio is no more than 0.25. As to QSSQ, the enrichment ratio worked out at 11.3. Under TPSQ stands no more than 0.25; under KSSQ, no more than 0.25. Next, QASK: no more than 0.25; LWCS: no more than 0.25; KPGV: no more than 0.25. Next, FAWD: no more than 0.25; LEFH: no more than 0.25; ELWP: no more than 0.25. As for MRDF, the enrichment ratio is no more than 0.25. Consider TCQR, for which the enrichment ratio worked out at 4.53. Under MICH stands 2.87. Under MICC stands 29.6. Consider MQCC, for which the enrichment ratio came to 11.8. Under MQTH stands no more than 0.25; under MILH, 0.967.

As for MQCI, the enrichment ratio was found to be 1.41. Under IQVR stands no more than 0.25. Under NDHA stands no more than 0.25; under MDME, no more than 0.25; under RVHQ, no more than 0.25.

Turning to THNL, the enrichment ratio amounted to 12.7. Next, THNI: 14.1; NHNI: no more than 0.25; YHNL: no more than 0.25.

As for SHNI, the enrichment ratio turned out to be 8.22. For the variant NHNL, the enrichment ratio is no more than 0.25. Next, YPKW: no more than 0.25; AGAF: 3.66; TPRL: no more than 0.25. Next, YTGI: no more than 0.25; MTGI: 11.7; GNGI: no more than 0.25. Next, AGFP: no more than 0.25; ANGI: 22.1.

As to GHGI, the enrichment ratio is no more than 0.25.

ANHA: the enrichment ratio was no more than 0.25.

Turning to AHGI, the enrichment ratio is no more than 0.25. Regarding AIGI, the enrichment ratio came out at 11.8. Next, AGGI: 12.9; MTGD: no more than 0.25.

Regarding VHGI, the enrichment ratio is no more than 0.25. In the case of IIYR, the enrichment ratio was no more than 0.25. Under DKAR stands no more than 0.25. Next, LMEW: no more than 0.25.

VFIY: the enrichment ratio was no more than 0.25. Next, KSGI: no more than 0.25. As to MMGI, the enrichment ratio is no more than 0.25.

In the case of ATGS, the enrichment ratio was 5.38. Next, ATGI: 13.1; TMGI: 20.6; TTGI: 9.44. Take KCGI: the enrichment ratio is no more than 0.25. As for TMFP, the enrichment ratio was no more than 0.25.

On to TSGI, for which the enrichment ratio turned out to be 12.8. Turning to MGHD, the enrichment ratio was no more than 0.25.

On to TSDS, for which the enrichment ratio stood at 0.648. Under FMNE stands no more than 0.25; under SRAQ, no more than 0.25. Under TEAQ stands 28; under SEAQ, 13.7; under SLAQ, 3.9. Take NEAQ: the enrichment ratio was no more than 0.25.

Consider QEAQ, for which the enrichment ratio is no more than 0.25. Turning to LILM, the enrichment ratio was no more than 0.25. Take MPQI: the enrichment ratio was no more than 0.25. Under IQHE stands no more than 0.25.

In the case of EPTW, the enrichment ratio was no more than 0.25. In the case of KMAC, the enrichment ratio was no more than 0.25. Next, CMAC: 23.4; SMTC: 8.15. Next, GMAC: no more than 0.25; SMPC: no more than 0.25. Next, TMAC: 28.2.

SMAC: the enrichment ratio was 12.5. Next, NMAC: no more than 0.25. Next, NNAC: no more than 0.25; VQIW: no more than 0.25. Next, NELI: no more than 0.25; MAEF: no more than 0.25; RVFY: no more than 0.25. For SKNN, the enrichment ratio was no more than 0.25. Next, NLIQ: no more than 0.25; CALN: 65; SALY: 11.8.

For SALT, the enrichment ratio was 11.2. Under SAAT stands 3.66; under NALY, no more than 0.25; under SAVT, 0.95. For the variant KALY, the enrichment ratio was no more than 0.25. Under KYLK stands no more than 0.25; under QILN, no more than 0.25. On to SPLK, for which the enrichment ratio was no more than 0.25.

For NALN, the enrichment ratio is no more than 0.25. Consider SALK, for which the enrichment ratio came out at 15.2. Under AFGW stands no more than 0.25. In the case of DHYR, the enrichment ratio is no more than 0.25. Next, VAYT: no more than 0.25. In the case of QIHG, the enrichment ratio worked out at 2.32. Next, YSRD: no more than 0.25; NFVV: no more than 0.25; SALA: 5.84.

Turning to SAMS, the enrichment ratio worked out at 7.54. Under SACN stands 9.88. For SAMG, the enrichment ratio came out at 5.01. Next, SAMK: 17.9; KALN: no more than 0.25.
